Measured values taken from ChEMBL document CHEMBL4513216, “Probing the Open Global Health Chemical Diversity Library for Multistage-Active Starting Points for Next-Generation Antimalarials” (ACS Infect Dis, 2020).
About 8,600 (12%) of roughly 69,000 compounds showed an effect of 50% or more. Many of the other results were omitted from the sample, so strong results are more common in it than they were.

The compounds below were run on Plasmodium berghei (assay: Screen against P. berghei liver stage (PbLuc), transformed with Luciferase, at 10uM). Conditions: tested at 10 uM.
Type: functional, HepG2

CN(CCc1ccncc1)C(=O)C1CSCN1C(=O)CC(C)(C)C (centres undefined) was tested. Which INHIBITION did it give?
Its INHIBITION is -23.8%.

CCc1ncc(C(=O)N2C[C@@H](C)O[C@@H](C)C2)cn1 was tested. Which INHIBITION did it give?
Its INHIBITION is 24.8%.

With O=C(O)[C@@H]1CCN(C(=O)c2ccccn2)[C@@H]1c1ccc(F)cc1 as the compound, how does the INHIBITION read?
The INHIBITION was -8.58%.

For CCOCc1ccc(CNc2nc(OC)ncc2Cl)cc1, which INHIBITION is on record?
The INHIBITION was 35.4%.

Which INHIBITION does the source give for CC1CCc2n[nH]c(C(=O)N3CCc4c(nc(N(C)C)[nH]c4=O)C3)c2C1 (centres undefined) here?
The INHIBITION was 16.3%.

For CCNc1ncc(C(=O)Nc2nnc(N3CCCCC3)[nH]2)s1, which INHIBITION is on record?
Its INHIBITION is 51.1%.

With CCOc1c(Br)cc(C2c3c(n[nH]c3C)N=C3COC(=O)C32)cc1OC (centres undefined) as the compound, how does the INHIBITION read?
The INHIBITION was 72.4%.

Which INHIBITION does the source give for CC1CCCCN1c1nc2c(c(=O)[nH]1)CCN(Cc1ccc(O)cc1)C2 (centres undefined) here?
Its INHIBITION is 10%.

With CCCn1nccc1-c1nccnc1CC1CCN(C(C)=O)C1 (centres undefined) as the compound, how does the INHIBITION read?
The INHIBITION was 7.19%.

For CC(C)CS(=O)(=O)CC(=O)NC1CCCCNC1=O (centres undefined), which INHIBITION is on record?
The INHIBITION was -79.1%.

How did the INHIBITION turn out when COc1c(C2CCCN2C(=O)c2scnc2C)c(C)nn1C (centres undefined) was run?
Its INHIBITION is 25.1%.

How did the INHIBITION turn out when CCOCC1CN(C(=O)Cc2ccccn2)Cc2cn(C)nc21 (centres undefined) was run?
Its INHIBITION is 51.2%.

Which INHIBITION does the source give for OC(CNCCn1cccn1)c1cccc(Br)c1 (centres undefined) here?
The INHIBITION was 11.2%.

For Cc1cc(C)n(CC2CCN(CC(O)CN3CCOCC3)CC2)n1 (centres undefined), which INHIBITION is on record?
Its INHIBITION is -5.22%.

With Cc1nn(C)c(C)c1-c1cncc(C2CCN(S(C)(=O)=O)CC2)n1 as the compound, how does the INHIBITION read?
The INHIBITION was 34.7%.

For CCC(C)C(=O)NS(=O)(=O)c1ccc(C#N)cc1C(F)(F)F (centres undefined), which INHIBITION is on record?
Its INHIBITION is 9.54%.

With COc1ccc(CN2CCC3(CC2)CCN(CC(=O)N(C)C)C3=O)cc1 as the compound, how does the INHIBITION read?
Its INHIBITION is -8.51%.

CCOc1ccc(C#N)cc1NCC(=O)NC1(C#N)CCCC1 was tested. Which INHIBITION did it give?
Its INHIBITION is -2.53%.

How did the INHIBITION turn out when CNC(=O)[C@H]1C[C@@H]2CCN(Cc3nccs3)C[C@H]2O1 was run?
The INHIBITION was 26.4%.

How did the INHIBITION turn out when CCCC1COCCN1Cc1ccc(C(=O)O)cc1 (centres undefined) was run?
The INHIBITION was 19.8%.

With N#Cc1ccccc1OCCN1CCCCC1Cn1cncn1 (centres undefined) as the compound, how does the INHIBITION read?
Its INHIBITION is 6.56%.

How did the INHIBITION turn out when Cc1cnccc1N1CCCN(C(=O)CCCn2ccnc2C)CC1 was run?
The INHIBITION was -2.48%.

With CNC(=O)CS(=O)(=O)C1CCN(S(=O)(=O)c2cccc(Cl)c2C)CC1 as the compound, how does the INHIBITION read?
Its INHIBITION is 80%.

For CN(C)CC(=O)N1CCC2(CCc3cc(-c4cccnc4)ccc32)CC1, which INHIBITION is on record?
Its INHIBITION is 15.3%.

NC(=O)c1c(NC(=O)CCCC(=O)O)sc2c1CCc1ccccc1-2 was tested. Which INHIBITION did it give?
Its INHIBITION is 33%.

How did the INHIBITION turn out when Cc1ccccc1-n1cc(C2=CCN(CCN3CCOCC3)CC2)cn1 was run?
Its INHIBITION is 19.4%.

Cc1cc(S(=O)(=O)N2CCC(S(C)(=O)=O)CC2)ccc1F was tested. Which INHIBITION did it give?
Its INHIBITION is 16.6%.

How did the INHIBITION turn out when COc1cccc(-c2noc(C3CCN(Cc4ccncc4)C3)n2)c1 (centres undefined) was run?
Its INHIBITION is 78.2%.

With CCc1nc(CN2CCCC(N(C)CCn3cccn3)C2)no1 (centres undefined) as the compound, how does the INHIBITION read?
The INHIBITION was 33.7%.

For CCOc1ccc(Oc2cc(N)ccn2)cc1, which INHIBITION is on record?
The INHIBITION was -55.5%.

CC(C)C1CN(C(=O)c2ccn(C)c(=O)c2)c2ccccc2N1 (centres undefined) was tested. Which INHIBITION did it give?
The INHIBITION was -36.7%.

Which INHIBITION does the source give for CCCc1nc(C)cc(N2CCNC(C(=O)NCc3cccnc3)C2)n1 (centres undefined) here?
The INHIBITION was 59.1%.

Which INHIBITION does the source give for CCc1ccc2nc(NCCCN(CCO)CCO)cc(C)c2c1 here?
Its INHIBITION is 42%.

Which INHIBITION does the source give for CN(C)C[C@]12COC[C@H]1CN(C(=O)CCc1ccccc1)C2 here?
Its INHIBITION is 6.66%.

How did the INHIBITION turn out when CC(=O)Nc1nc(C2CCN(C(C)=O)CC2)cs1 was run?
The INHIBITION was 27.9%.

With CCc1nc(-c2ccnc(N3CCNCC3)n2)no1 as the compound, how does the INHIBITION read?
Its INHIBITION is 29.6%.

Which INHIBITION does the source give for C[C@H](NC(=O)Cc1csc(-c2cccc(Cl)c2)n1)C(=O)O here?
The INHIBITION was 35%.

How did the INHIBITION turn out when Cc1nc(C(=O)N2CCCC2c2noc(C)n2)c[nH]1 (centres undefined) was run?
Its INHIBITION is 0.914%.

Which INHIBITION does the source give for NC(=O)NCCC(=O)N1CCC(c2cc(Cc3ccccc3)n[nH]2)CC1 here?
Its INHIBITION is -5.22%.

Which INHIBITION does the source give for COc1ccc(CN2CCC3(CC(=O)N(c4cccc(F)c4)C3)C2)cc1 (centres undefined) here?
The INHIBITION was 21.1%.

Which INHIBITION does the source give for Cc1ccc(C(=O)N2Cc3ccccc3OC3(CCOCC3)C2)cn1 here?
The INHIBITION was 52%.

How did the INHIBITION turn out when CN1CCOC(CN(C(=O)CN2CCCC2=O)c2nccs2)C1 (centres undefined) was run?
Its INHIBITION is 48.1%.

COc1ccccc1C1(CNc2ncc(S(N)(=O)=O)s2)CC1 was tested. Which INHIBITION did it give?
The INHIBITION was -10.9%.

With CC(C)N1CCC(CC(=O)NC(C(=O)O)c2cc(F)ccc2F)CC1 (centres undefined) as the compound, how does the INHIBITION read?
Its INHIBITION is 52.1%.

For COCCCNC(=O)c1nnsc1-c1ccccc1, which INHIBITION is on record?
The INHIBITION was -6.42%.

For CCOc1ccc(C(=O)Nc2c(C)nc3ccc(Cl)cn3c2=O)cc1, which INHIBITION is on record?
The INHIBITION was 51.6%.

CC(C)C(=O)N1CCN(C(=O)c2cscn2)[C@H]2CS(=O)(=O)C[C@H]21 was tested. Which INHIBITION did it give?
Its INHIBITION is 26.8%.

With O=C1NCC(C(=O)Nc2ccc(=O)n(Cc3ccccc3Cl)c2)N1 (centres undefined) as the compound, how does the INHIBITION read?
Its INHIBITION is 26.8%.

Which INHIBITION does the source give for CCCC(=O)Nc1cc2c(cc1OC)NC(=O)CC2c1ccc(CC)o1 (centres undefined) here?
Its INHIBITION is 49.6%.

How did the INHIBITION turn out when Fc1cnc(N2CC3(CCN(CC4CC4)C3)C2)nc1 was run?
Its INHIBITION is -81.2%.

With CC(Oc1cccc(Cl)c1)C(=O)Nc1cnn(CC(=O)NC2CC2)c1 (centres undefined) as the compound, how does the INHIBITION read?
The INHIBITION was 10.7%.

How did the INHIBITION turn out when Cc1noc(C2CCCN(Cn3cc(Cl)cn3)C2)n1 (centres undefined) was run?
The INHIBITION was -9.39%.

With CCc1noc(C(C)N(C)CC(=O)Nc2ccc(C)cc2)n1 (centres undefined) as the compound, how does the INHIBITION read?
The INHIBITION was 27.6%.

Cc1cccc2c(CCNC(=O)NCC[S+](C)[O-])c[nH]c12 (centres undefined) was tested. Which INHIBITION did it give?
Its INHIBITION is 26.4%.

With CCCn1cc(NC(=O)c2cccnc2O)ccc1=O as the compound, how does the INHIBITION read?
The INHIBITION was 58.5%.

With CN(C)Cc1nc2c(o1)CN(S(=O)(=O)c1cccs1)C2 as the compound, how does the INHIBITION read?
The INHIBITION was 34%.

How did the INHIBITION turn out when CC(C)(C)CC(=O)NCCn1nc(C2CCNC2)c2cccnc21 (centres undefined) was run?
Its INHIBITION is 54.5%.

For CC(C)C(Sc1cccs1)C(=O)NCc1cccnc1 (centres undefined), which INHIBITION is on record?
The INHIBITION was 18.4%.

For COc1ccc(CC2CN(C3CCSCC3)CCO2)cc1 (centres undefined), which INHIBITION is on record?
Its INHIBITION is 35.4%.
